# High-throughput results deposited in PubChem BioAssay by Broad Institute.
# Most compounds without a hit are left out; they make up all but 4% or so of the library.
# Wnt act = activates Wnt/beta-catenin signaling in a reporter cell assay | hit rate 1.2% among 300,000 | activator, plate reader | activation, % at 9.35 µM | AID 743398; in the data active = activation above about 30%, passing the limit was not always enough; inconclusive = no clear call, values can overlap the other calls;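 also: 0% = neutral control wells and 100% = positive control wells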
# Statin myotox sup = protects C2C12 myotubes from simvastatin toxicity. ATP luminescence, 48 h; scaled: DMSO 0, geranylgeraniol control 100. rescue of ATP level, % at 7.49 µM. hit rate 0.78% among 330,000;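 active = mean ATP rescue above about 67%, or every replicate alone reaching that limit, limit read from the data, passing the limit was not always enough; inconclusive = no clear call, values can overlap the other calls; inactive = mean under the limit and some replicate under it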;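 also: myotubes were challenged with 10 µM simvastatin during compound exposure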
# LMP1 NFkB inh = inhibitors of Epstein-Barr LMP1-induced NF-kappaB reporter | LMP1-induced NF-kappaB luciferase reporter cells, luminescence | inhibition, % at 12.5 µM | hit rate 0.69% among 350,000 | AID 504558; in the data active = inhibition above about 41%; inconclusive = no clear call, values can overlap the other calls;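 also: 0% = neutral control wells and 100% = reference inhibitor control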
# MITF act = activators of MITF-driven TRPM1 promoter activity in SK-MEL-5 cells. SK-MEL-5 TRPM1-promoter luciferase, 24 h; % of positive control, neutral wells = 0. activation, % at 12.5 µM. hit rate 0.75% among 300,000;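 active = mean activation of at least 80% with every replicate also reaching 80%; inconclusive = mean reaches 80% but some replicate falls short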;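 also: 0% = neutral control wells and 100% = parthenolide positive control wells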
# esBAF inh = inhibitors of esBAF chromatin remodeling in mouse ES cells | Bmi1-luciferase knock-in reporter, 24 h; 100% = twice the neutral-well signal | reporter increase, % at 12.5 µM | hit rate 2% among 350,000; in the data active = activation above about 40%; inconclusive = no clear call, values can overlap the other calls;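 also: 0% = median of the plate's neutral control wells and 100% = double that signal; a rise in the Bmi1 reporter signal indicates esBAF inhibition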
# MITF TRPM1 inh = inhibitors of MITF-driven TRPM1 promoter in melanoma cells | SK-MEL-5 TRPM1 promoter luciferase, 24 h | hit rate 0.83% among 330,000 | inhibition, % at 12.5 µM | AID 488899;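 active = mean inhibition across replicates of 60% or more, whatever share of single replicates reaches that level; inconclusive = some that reach 60%, reason not given; inactive = mean inhibition across replicates below 60%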
# * = called active by the depositor; ? = inconclusive; · = no result given.
SMILES,Wnt act,Statin myotox sup,LMP1 NFkB inh,MITF act,esBAF inh,MITF TRPM1 inh
CCOC(=O)c1ccc(OC)c(OC)c1Cl,0,-4,-1,-11,-2,11
O=C(CCS(=O)(=O)c1ccccc1)NC1CCCCC1,22,·,-10,105*,·,-101
Cc1ccc(-c2ccc3c(c2)O[C@H](CN(C)Cc2ccc(F)cc2)[C@H](C)CN([C@H](C)CO)S3(=O)=O)cc1,·,-21,·,·,-6,·
CCCCc1ccc(NC(=S)N2CCN(C(=O)OCC)CC2)cc1,0,-4,7,·,-1,3
O=C(Cn1cnc2c(nnn2Cc2ccc(F)cc2)c1=O)NC1CCCC1,·,141*,-3,-15,2,16
Cc1cc(C)n(-c2ccc(C(=O)Nc3nc4ccccc4s3)cc2)n1,?,·,-20,56,44*,-55
Cc1ccc(OC(C)C(=O)Nc2cccc(S(=O)(=O)N3CCCCCC3)c2)cc1 (configuration not stated),0,5,-9,·,-1,·
CCOc1ccc(-c2nnn(CCC#N)n2)cc1OC,0,·,1,15,·,-15
CC(=O)Nc1ccccc1OCC(=O)c1ccc2c(c1)OCO2,37*,·,-32,·,?,-22
CC(C)c1ccc(N(C(=O)c2ccco2)C(C(=O)NC2CCCC2)c2ccncc2)cc1 (configuration not stated),5,-1,-22,47,47*,-42
COc1ccccc1NC(=O)NC(=O)c1ccccc1,47*,3,-37,·,62*,-46
O=[N+]([O-])c1ccccc1-c1ccc(C(=S)N2CCCC2)o1,12,24,-23,14,44*,-14
O=C(Cc1ccc(Br)cc1)N1CCc2ccccc2C1,5,6,-15,·,53*,-52
COc1cc(CNCCO)cc(Br)c1OCc1cccs1,·,·,-4,3,·,-5
O=C(Nc1nccs1)c1c(O)c2c([nH]c1=O)CCCC2,50*,-5,-35,50,?,-54
CCOc1[nH]n(-c2ccccc2)c(=O)c1C=Nc1ccc(Cl)cc1,3,120*,-14,-2,-8,1
O=Cc1cnc(N2CCCCC2)s1,-1,·,-7,-3,·,7
COc1ccc(-c2ccc(C(C)=O)cc2)cc1[C@H]1[C@H]2C=CC[C@@H](C)[C@@H]2C(=O)N1Cc1ccccc1,3,18,4,21,-2,-17
N#Cc1ccccc1NC(=O)COc1ccc2c(c1)OCO2,18,4,-12,120*,67*,-121
CCCCC(=O)Nc1ccccc1C(=O)OCC(=O)c1ccc2c(c1)OCCO2,23,·,-9,26,·,-26
Cc1nc(-c2ccc(NC(=O)c3ccccc3C)cc2)cs1,-1,-7,-37,60,86*,-57
COc1ccccc1CNC(=O)C1CCN(C(=O)N(C)C)CC1,·,4,-3,-2,-9,3
COc1ccc(OC)c(C(c2nnnn2Cc2ccccc2)N2CCN(C3CCCCC3)CC2)c1 (configuration not stated),-3,121*,-5,·,-1,-4
S=C(NCCc1ccccc1)NC1CC1,0,·,-7,4,·,-4
CCOC(=O)N1CCN(C(=O)CN(Cc2ccccc2)S(=O)(=O)c2ccc(OC)c(Cl)c2)CC1,·,123*,-5,7,-3,-6
SMILES,Wnt act,Statin myotox sup,LMP1 NFkB inh,MITF act,esBAF inh,MITF TRPM1 inh
C[C@@H]1CN([C@@H](C)CO)C(=O)c2cccc(NC(=O)C3CCCCC3)c2O[C@H]1CN(C)S(=O)(=O)c1ccc(Cl)cc1,·,-12,·,·,-1,·
Brc1cc2c(cc1/C=N/Nc1nc3ccccc3s1)OCO2,·,-25,-118,·,68*,-39
c1cncc(Nc2nc(-c3cccnc3)cs2)c1,·,·,6,22,·,-20
COc1ccc(C(C)NC(=O)c2ccccc2Cl)cc1OC (configuration not stated),-3,·,9,4,·,-7
Cc1nc2ccc(NC(=O)c3ccc(C)c(S(=O)(=O)N4CCOCC4)c3)cc2s1,4,1,-7,15,31,-14
C[C@@H]1CN([C@@H](C)CO)C(=O)c2cccc(NS(=O)(=O)c3ccc(Cl)cc3)c2O[C@H]1CN(C)C(=O)Nc1cccc2ccccc12,·,·,·,·,14,·
O=C(CNC(=O)c1ccc(Cl)cc1)c1ccc(Cl)cc1,7,3,10,57,34,-77
CCOC(=O)c1c(C)[nH]c(C(=O)N/N=C\c2ccccc2O)c1C,0,·,52*,-17,·,19
